TEAD-YAP inh: TEAD-YAP interaction inhibition, primary screen, TEAD-YAP interaction inhibitor project, luminescence, HEK-TIYL cells | 1.4% of 640,000 active | AID 1259422, 2018 | TEAD-Gal4/YAP UAS-luciferase luminescence | inhibition, % at 9.12 µM; in the data active means inhibition above about 32%
FBW7 activator: FBW7 E3 ligase activators, primary screen, biochemical, AlphaScreen, human | F-box/WD repeat-containing protein 7 (Homo sapiens), Q969H0 | AlphaScreen FBW7–phospho-cyclin E peptide binding, activator screen | normalized activity (activation), % at 26.1 µM | 0.13% of 650,000 active; in the data active means normalized activity above about 1.9%;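 further: purified mutant Fbw7 with reduced substrate affinity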
GPR151 activ: activators of human GPR151, primary screen, cell-based, PathHunter beta-arrestin, luminescence. 1% of 650,000 active. G-protein coupled receptor 151 (Homo sapiens), Q8TDV0. PathHunter beta-arrestin GPR151 cells. activation, % at 11.2 µM; in the data active means activation above about 4.9%
MITF inh: MITF inhibitors, primary screen, biochemical, AlphaScreen, human. AlphaScreen MITF homodimerization, bead proximity signal. inhibition, % at 2.6 µM. 0.91% of 650,000 active; in the data active means inhibition above about 50%
MITF confirm: MITF inhibitors, retest of hits, confirmation, biochemical, AlphaScreen, triplicate; shares compounds with MITF inh; AlphaScreen MITF homodimerization, biotin/His-MITF beads; inhibition, % at 2.6 µM; 16% of 4,700 active;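 active means inhibition above a cutoff derived from the DMSO control wells, cut at about 28% in these data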;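 further: inhibitors lower the bead chemiluminescence by keeping MITF from dimerizing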
AlphaScreen DR: AlphaScreen optical interference compounds, dose response, counter-screen, biochemical, HTS; shares compounds with MITF inh; AlphaScreen optical interference counterscreen, cell-free; IC50, µM; 6% of 480 active; call rule not given here
AS interf ctr: AlphaScreen optical interference compounds, counter-screen for MITF inhibitor project, biochemical, triplicate | inhibition, % at 2.6 µM | 7.6% of 4,700 active | LysRS AlphaScreen counterscreen, signal interference | shares compounds with MITF inh;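 active means inhibition above a cutoff derived from the DMSO control wells, cut at about 30% in these data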
Each line names hits and unclear results; the compound was inactive in the other large screens (follow-up assays come after a bar, where shown). Only some compounds are listed: those with a hit (about 3.5% of all), similar ones and a draw of the others.

O=C(c1ccco1)N1CCN(Cc2ccccc2F)CC1	MITF inh 61 | MITF confirm inactive | AS interf ctr inactive
Cc1nc(NCCCn2ccnc2)cc(-c2cccc(C(F)(F)F)c2)n1	MITF inh 60.7 | MITF confirm inactive | AS interf ctr inactive
O=S(=O)(Nc1ccc(Oc2ccccc2)cc1)c1cccc2cccnc12	none
C/C=C/c1ccc(OCCOCCNC(C)CC)c(OC)c1 (stereo unspecified)	MITF inh 70 | MITF confirm inactive | AS interf ctr inactive
CCc1cc2c(cc(C(=O)NCc3cccnc3)n2C)s1	none
COc1cc2nc(-c3ccccc3O)n(-c3cc(C(C)(C)C)c(O)c(C(C)(C)C)c3)c2cc1OC	none
Cc1ccc(OCCCn2cncn2)c(I)c1	MITF inh 53.7 | MITF confirm inactive | AS interf ctr inactive
Cc1ncc(CO)c(/C=N/NC(=S)Nc2cccc(S(=O)(=O)N(C)C)c2)c1O	MITF inh 68.4 | MITF confirm inactive | AS interf ctr inactive
CS(=O)(=O)Nc1cccc(-c2cnc(N3CCOCC3)c3nccn23)c1	none
NC(=O)c1ccc(NC(=O)CSC2=NCCN2)cc1	none
CCCOc1ccc(OCC(=O)c2[nH]c(C)c(C(C)=O)c2C)cc1	none
O=C(CNC1CCCCC1)NC(c1ccccc1)c1ccccc1	MITF inh 51.9 | MITF confirm inactive | AS interf ctr inactive
Cn1cccc1CN1CCN(C2CCCC2)CC1	MITF inh 69.8 | MITF confirm inactive | AS interf ctr inactive
COc1ccc(C(=O)N2CCN(Cc3ccccc3F)CC2)cc1	MITF inh 62.5 | MITF confirm inactive | AS interf ctr inactive
CC1CCN(Cc2csc(N)n2)CC1	MITF inh 53 | MITF confirm inactive | AS interf ctr inactive
O=C(NC1CC1)C1CCN(C(=O)Nc2ccccc2)CC1	none
COc1ccc(-c2nc(N)c3ncn(-c4ccccc4)c3n2)cn1	none
COc1ccc(NC(=O)CN(C)CC(=O)Nc2ccccc2SC)cc1	MITF inh 74.5 | MITF confirm inactive | AS interf ctr inactive
COCCNCCOc1cc(C)ccc1C(C)(C)C	MITF inh 51 | MITF confirm inactive | AS interf ctr inactive
CC1CN(C2CCN(Cc3ccccc3[N+](=O)[O-])CC2)CC(C)O1 (stereo unspecified)	MITF inh 65.9 | MITF confirm inactive | AS interf ctr inactive
N#Cc1ccccc1S(=O)(=O)N1CCN(CC(O)c2ccccc2)CC1 (stereo unspecified)	MITF inh 58 | MITF confirm inactive | AS interf ctr inactive
COc1ccc(OC)c(CN2CCN(C(=O)C(c3ccccc3)c3ccccc3)CC2)c1	MITF inh 52 | MITF confirm inactive | AS interf ctr inactive
O=C(CNCc1ccccc1F)Nc1ccccc1N1CCOCC1	MITF inh 74 | MITF confirm inactive | AS interf ctr inactive
Cc1ccc(-n2cc(-c3ccc(C(=O)N4CCCC4)cn3)cn2)cc1	none
Cc1cnn(-c2cc(N/N=C/c3ccc(O)cc3O)ncn2)c1	none
Oc1c(C2CCCCC2)cccc1C1CCCCC1	MITF inh 60 | MITF confirm inactive | AS interf ctr inactive
Cn1c(=O)c2c(nc3[nH]c(-c4ccccc4)cn32)n(C)c1=O	none
O=C1C2C3C=CC(C3)C2C(=O)N1c1ccc(F)c([N+](=O)[O-])c1 (stereo unspecified)	none
O=C(NC12CC3CC(CC(C3)C1)C2)c1cc([N+](=O)[O-])ccc1Cl	none
O=C1ON=C(c2ccccc2)/C1=C/C=C/c1ccco1	none
O=C(Cc1ccccc1)NCC(=O)OCc1ccc(Cl)cc1	none
COc1cc(NC(=O)C2CCN(c3ccc(Nc4ccccc4)nn3)CC2)cc(OC)c1OC	none

Assay outcomes: PubChem, The Scripps Research Institute Molecular Screening Center
